Among the targets are RELARELA (p65 homodimer) (Homo sapiens, UniProt Q04206 1-307); p50p50 homodimer (Homo sapiens, UniProt P19838 7-356); RELB subunit;p50 subunit (Homo sapiens;Homo sapiens, UniProt Q01201;P19838 120-401;7-356).
What all share (assay): protein binding microarray; high values mean tight binding
Common to all, as to conditions: dsDNA, one strand shown

For another test, the target named is T1, p52p52 homodimer (Homo sapiens, UniProt Q00653 4-332).
T1 sequence: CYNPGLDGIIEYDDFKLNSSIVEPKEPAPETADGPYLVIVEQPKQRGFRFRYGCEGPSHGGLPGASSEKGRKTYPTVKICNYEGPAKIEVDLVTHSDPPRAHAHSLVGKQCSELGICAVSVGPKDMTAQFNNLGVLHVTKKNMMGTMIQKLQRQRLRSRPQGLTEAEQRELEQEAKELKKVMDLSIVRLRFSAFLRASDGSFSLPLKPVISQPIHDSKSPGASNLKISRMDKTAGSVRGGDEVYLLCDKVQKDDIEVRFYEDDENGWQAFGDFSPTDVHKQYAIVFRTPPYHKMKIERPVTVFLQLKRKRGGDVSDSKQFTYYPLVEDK

In test [1] the target is RELA (p65) subunit of heterodimer;p50 subunit (Homo sapiens;Homo sapiens, UniProt Q04206;P19838 1-307;7-356).
Chain of RELA (p65) subunit of heterodimer;p50 subunit (Q04206 1-307, chain 1 of 2): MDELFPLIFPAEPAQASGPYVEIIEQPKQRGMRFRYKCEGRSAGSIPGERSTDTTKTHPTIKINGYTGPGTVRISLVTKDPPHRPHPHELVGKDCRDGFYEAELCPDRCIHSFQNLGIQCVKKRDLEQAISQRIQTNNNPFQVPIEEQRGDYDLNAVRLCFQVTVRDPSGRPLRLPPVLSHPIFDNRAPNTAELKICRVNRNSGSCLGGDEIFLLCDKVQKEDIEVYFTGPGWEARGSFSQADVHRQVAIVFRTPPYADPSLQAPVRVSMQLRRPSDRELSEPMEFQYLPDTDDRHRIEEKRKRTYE
Chain of RELA (p65) subunit of heterodimer;p50 subunit (P19838 7-356, chain 2 of 2): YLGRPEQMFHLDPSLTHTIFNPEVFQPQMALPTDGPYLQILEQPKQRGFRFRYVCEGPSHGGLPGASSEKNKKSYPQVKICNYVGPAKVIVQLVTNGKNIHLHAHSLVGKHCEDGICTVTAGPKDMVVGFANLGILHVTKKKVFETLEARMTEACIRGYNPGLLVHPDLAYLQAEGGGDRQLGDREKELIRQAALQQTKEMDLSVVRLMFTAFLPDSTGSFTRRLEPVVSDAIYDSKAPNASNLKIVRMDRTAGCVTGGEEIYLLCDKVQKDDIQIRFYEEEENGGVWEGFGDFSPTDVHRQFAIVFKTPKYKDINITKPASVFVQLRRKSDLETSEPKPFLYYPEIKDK
Test [2] concerns the target RELA (p65) subunit of heterodimer;p52 subunit (Homo sapiens;Homo sapiens, UniProt Q04206;Q00653 1-307;4-332).
For another test, the target named is T2, RELB subunit;p52 subunit (Homo sapiens;Homo sapiens, UniProt Q01201;Q00653 120-401;4-332).
T2 sequence 1: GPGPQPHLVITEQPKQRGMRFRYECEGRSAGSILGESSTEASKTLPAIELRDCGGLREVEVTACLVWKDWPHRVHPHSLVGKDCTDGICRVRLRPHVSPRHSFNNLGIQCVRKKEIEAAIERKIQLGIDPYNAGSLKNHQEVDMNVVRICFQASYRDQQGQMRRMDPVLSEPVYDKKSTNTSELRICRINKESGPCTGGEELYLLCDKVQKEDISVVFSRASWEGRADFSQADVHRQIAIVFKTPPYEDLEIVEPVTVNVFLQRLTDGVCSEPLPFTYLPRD
T2 sequence 2: T1 sequence

Test [3] has as its target C-Rel subunit;p50 subunit (Homo sapiens;Homo sapiens, UniProt Q04864;P19838 1-285;7-356).
Test [4] deals with T3, C-Rel subunit;p52 subunit (Homo sapiens;Homo sapiens, UniProt Q04864;Q00653 1-285;4-332).
T3 sequence 1: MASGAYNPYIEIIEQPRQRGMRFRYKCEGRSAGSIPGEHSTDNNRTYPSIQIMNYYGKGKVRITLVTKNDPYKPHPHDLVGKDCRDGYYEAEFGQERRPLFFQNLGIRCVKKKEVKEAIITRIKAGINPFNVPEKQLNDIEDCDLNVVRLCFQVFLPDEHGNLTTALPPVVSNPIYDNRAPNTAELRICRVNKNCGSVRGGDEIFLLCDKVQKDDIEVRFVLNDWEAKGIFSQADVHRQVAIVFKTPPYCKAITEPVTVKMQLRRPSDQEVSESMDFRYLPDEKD
T3 sequence 2: T1 sequence

Chain of p50p50 homodimer (P19838 7-356): as the sequence (P19838 7-356, chain 2 of 2) above
Chain of RELARELA (p65 homodimer) (Q04206 1-307): as the sequence (Q04206 1-307, chain 1 of 2) above

For the sequence AAGATGCCCCC, the binding signal with RELARELA (p65 homodimer) worked out at 0.101 z-score; with p50p50 homodimer it was 1.09 z-score; with p52p52 homodimer it was 0.461 z-score; in test [1] it was 0.893 z-score; in test [2] it was 0.788 z-score; with RELB subunit;p50 subunit, 0.97 z-score. Moreover, the results for the binding signal (with RELB subunit;p52 subunit; in test [3]; in [4]) were 1.17 z-score, 1.03 z-score and 0.633 z-score, respectively.

As to AAGAATGTCCC, the binding signal with RELARELA (p65 homodimer) is 1.27 z-score; with p50p50 homodimer it was 0.914 z-score; in the test with p52p52 homodimer, 0.691 z-score; in test [1] it was 0.927 z-score; in test [2] it was 0.625 z-score; with RELB subunit;p50 subunit it was 0.695 z-score. Further, the binding signal in the test with RELB subunit;p52 subunit came to 0.54 z-score; in test [3] it was 0.518 z-score; in test [4], 0.463 z-score.

As to CAGGTTGTCCT, the binding signal with RELARELA (p65 homodimer) is -0.115 z-score; with p50p50 homodimer it was -0.869 z-score; with p52p52 homodimer it was -0.451 z-score; in test [1], -0.774 z-score; in test [2], -0.884 z-score; with RELB subunit;p50 subunit, -0.961 z-score. Further, the results for the binding signal (with RELB subunit;p52 subunit; in [3]; in test [4]) were -0.805 z-score, -1.05 z-score and -0.71 z-score, respectively.

For AAAAGGATCCT, the binding signal with RELARELA (p65 homodimer) is -0.683 z-score; in the test with p50p50 homodimer, -1.24 z-score; in the test with p52p52 homodimer it was -0.703 z-score; in test [1], -1.11 z-score; in [2], -1.09 z-score; with RELB subunit;p50 subunit, -1.05 z-score. In addition, the binding signal with RELB subunit;p52 subunit was -0.866 z-score; in test [3], -1.6 z-score; in test [4], -0.998 z-score.

Turning to CAGGGGTTCCT, the binding signal is -0.143 z-score in the test with RELARELA (p65 homodimer); 0.529 z-score in the test with p50p50 homodimer; 0.77 z-score in the test with p52p52 homodimer; -0.0941 z-score in test [1]; 0.55 z-score in test [2]; -0.0145 z-score in the test with RELB subunit;p50 subunit. Also, the binding signal with RELB subunit;p52 subunit was 0.388 z-score; in [3] it was -0.324 z-score; in [4], 0.485 z-score.

Regarding GAAGATTTCCT, the binding signal with RELARELA (p65 homodimer) was 0.421 z-score; with p50p50 homodimer, -0.715 z-score; with p52p52 homodimer, -0.513 z-score; in test [1] it was -0.241 z-score; in test [2], -0.568 z-score; with RELB subunit;p50 subunit, -0.764 z-score. Further, the binding signal with RELB subunit;p52 subunit is -0.77 z-score; in [3], -0.169 z-score; in test [4], -0.383 z-score.

On to CAGTTTATCCC, for which the binding signal with RELARELA (p65 homodimer) is 0.419 z-score; with p50p50 homodimer, -0.117 z-score; with p52p52 homodimer, 0.0692 z-score; in test [1] it was -0.133 z-score; in test [2] it was -0.195 z-score; in the test with RELB subunit;p50 subunit, -0.213 z-score. Further, the binding signal with RELB subunit;p52 subunit was -0.287 z-score; in [3], 0.0891 z-score; in test [4], -0.0511 z-score.

Consider CAAGGCCCCCT, for which the binding signal with RELARELA (p65 homodimer) was -1.53 z-score; in the test with p50p50 homodimer, 0.645 z-score; with p52p52 homodimer, 0.212 z-score; in test [1] it was 0.0559 z-score; in test [2], 0.254 z-score; with RELB subunit;p50 subunit, 0.314 z-score. Further, the values for the binding signal (with RELB subunit;p52 subunit; in [3]; in test [4]) were 0.508 z-score, -0.126 z-score and -0.139 z-score, respectively.

As for GAGTTCTCCCC, the binding signal amounted to 0.519 z-score with RELARELA (p65 homodimer); 1.01 z-score with p50p50 homodimer; 0.732 z-score with p52p52 homodimer; 1.01 z-score in test [1]; 1.01 z-score in [2]; 1.23 z-score with RELB subunit;p50 subunit. Also, the results for the binding signal (in the test with RELB subunit;p52 subunit; in test [3]; in test [4]) were 1.07 z-score, 1.15 z-score and 0.673 z-score, respectively.

As to GGGTGGCCCCC, the binding signal was -0.733 z-score in the test with RELARELA (p65 homodimer); 0.527 z-score with p50p50 homodimer; 0.796 z-score in the test with p52p52 homodimer; 0.639 z-score in test [1]; 0.996 z-score in [2]; 0.399 z-score in the test with RELB subunit;p50 subunit. Moreover, the binding signal in the test with RELB subunit;p52 subunit was found to be 0.74 z-score; in test [3], 0.773 z-score; in [4], 0.833 z-score.

With AAGTAGACCCT, the binding signal in the test with RELARELA (p65 homodimer) was -0.746 z-score; with p50p50 homodimer, -0.785 z-score; with p52p52 homodimer, -0.531 z-score; in test [1], -0.711 z-score; in [2], -0.775 z-score; with RELB subunit;p50 subunit, -0.737 z-score. Also, the binding signal is -0.709 z-score with RELB subunit;p52 subunit, -1.17 z-score in test [3] and -0.772 z-score in test [4].

As for GAGTGTACCCC, the binding signal in the test with RELARELA (p65 homodimer) is 0.11 z-score; in the test with p50p50 homodimer it was -0.176 z-score; with p52p52 homodimer, -0.057 z-score; in test [1], 0.0359 z-score; in [2], 0.0373 z-score; with RELB subunit;p50 subunit it was 0.15 z-score. The binding signal with RELB subunit;p52 subunit turned out to be 0.337 z-score; in test [3], 0.0895 z-score; in [4], 0.24 z-score.

Take GGGTACTCCCC: the binding signal was determined as 1.34 z-score with RELARELA (p65 homodimer); 0.682 z-score with p50p50 homodimer; 3.13 z-score with p52p52 homodimer; 1.82 z-score in [1]; 2.75 z-score in [2]; 1.95 z-score in the test with RELB subunit;p50 subunit. For the same sequence, the binding signal with RELB subunit;p52 subunit stood at 1.96 z-score; in test [3], 1.45 z-score; in test [4], 2.17 z-score.

In the case of CAGTGTTTCCT, the binding signal in the test with RELARELA (p65 homodimer) is 0.51 z-score; in the test with p50p50 homodimer, -0.616 z-score; with p52p52 homodimer, -0.52 z-score; in [1], -0.47 z-score; in [2], -0.473 z-score; in the test with RELB subunit;p50 subunit it was -0.831 z-score. The binding signal in the test with RELB subunit;p52 subunit is -0.677 z-score; in test [3], -0.349 z-score; in [4] it was -0.285 z-score.

Consider GAAGTAATCCT, for which the binding signal in the test with RELARELA (p65 homodimer) was -0.663 z-score; with p50p50 homodimer it was -1.65 z-score; in the test with p52p52 homodimer it was -0.468 z-score; in test [1], -1 z-score; in test [2], -0.977 z-score; with RELB subunit;p50 subunit, -1.16 z-score. Further, the binding signal in the test with RELB subunit;p52 subunit is -0.928 z-score; in test [3], -1.23 z-score; in [4] it was -0.892 z-score.

For the origin of these results see PMC3218832.
